Test results from PubChem BioAssay AID1159580 (chemical genetic matrix, 2015).
“And” between values parts separate entries of the source, which are not always exact repeats. Equal entries are not always repeated. The campaign covered roughly 5,500 compounds. About 2,000 (36%) were called active. Not shown: some 18% with an inconclusive outcome. The list shows a part of the results. A number with no mark means an inactive call. No stated cut-off is given here; in the data, active means normalized growth mostly below about 0.91 (no sharp cut-off); inconclusive means no clear call, values can overlap the other calls; inactive means mostly above about 0.92.

Experiment: chemical genetic growth profiling, strain panel (AID 1159580);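 further: tested at 20 µM; growth read once vehicle control cultures reached saturation at 30 °C; 1 = growth at the plate median or of vehicle wells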
Conditions: S. cerevisiae deletion strains, growth OD

In the case of `C#CCCCCCCCCCCCC(O)CC(O)COC(C)=O` (stereo unspecified), the normalized growth (locus YAL013W, strain DEP1, stronger effect = lower value) is reported as 0.98, the normalized growth (locus YAL021C, strain ccr4, stronger effect = lower value) is reported as 0.766 (active) and the normalized growth (locus YAL026C, strain drs2, stronger effect = lower value) is reported as 0.906 (active). For the same molecule, the normalized growth (locus YAL030W, strain snc1, stronger effect = lower value) was 0.526 (active), the normalized growth (locus YBL061C, strain skt5, stronger effect = lower value) was 0.841 (active) and the normalized growth (locus YBR009C, strain hhf1, stronger effect = lower value) was 0.263 (active). For the same molecule, the normalized growth (locus YBR021W, strain FUR4, stronger effect = lower value) was 0.925, the normalized growth (locus YBR023C, strain chs3, stronger effect = lower value) was 0.756 (active) and the normalized growth (locus YBR171W, strain sec66, stronger effect = lower value) was 0.962. The normalized growth (locus YBR229C, strain ROT2, stronger effect = lower value) was 0.982, the normalized growth (locus YBR231C, strain swc5, stronger effect = lower value) was 0.962 and the normalized growth (locus YBR279W, strain paf1, stronger effect = lower value) was 0.87 (active). For the same molecule, the normalized growth (locus YCL011C, strain gbp2, stronger effect = lower value) was 0.32 (active), the normalized growth (locus YCL016C, strain dcc1, stronger effect = lower value) was 0.805 (active) and the normalized growth (locus YCL029C, strain bik1, stronger effect = lower value) was 0.954. For the same molecule, the normalized growth (locus YCL069W, strain vba3, stronger effect = lower value) was 0.852 (active), the normalized growth (locus YCR088W, strain abp1, stronger effect = lower value) was 0.947 and the normalized growth (locus YDL005C, strain med2, stronger effect = lower value) was 0.103 (active). The normalized growth (locus YDL035C, strain GPR1, stronger effect = lower value) was 0.908, the normalized growth (locus YDL040C, strain nat1, stronger effect = lower value) was 0.973 and the normalized growth (locus YDL074C, strain BRE1, stronger effect = lower value) was 0.857. The normalized growth (locus YDL101C, strain DUN1, stronger effect = lower value) was 0.975, the normalized growth (locus YDL134C, strain PPH21, stronger effect = lower value) was 0.972 and the normalized growth (locus YDL185W, strain tfp1, stronger effect = lower value) was 0.963. For the same molecule, the normalized growth (locus YDL192W, strain arf1, stronger effect = lower value) was 0.928, the normalized growth (locus YDR001C, strain nth1, stronger effect = lower value) was 0.999 and the normalized growth (locus YDR069C, strain doa4, stronger effect = lower value) was 1.02. For the same molecule, the normalized growth (locus YDR101C, strain arx1, stronger effect = lower value) was 0.916 (active), the normalized growth (locus YDR137W, strain rgp1, stronger effect = lower value) was 0.63 (active) and the normalized growth (locus YDR150W, strain NUM1, stronger effect = lower value) was 0.992. The normalized growth (locus YDR159W, strain sac3, stronger effect = lower value) was 0.289 (active), the normalized growth (locus YDR162C, strain NBP2, stronger effect = lower value) was 0.945 and the normalized growth (locus YDR195W, strain ref2) was 0.482 (active). The normalized growth (locus YDR297W, strain sur2, stronger effect = lower value) was 0.571 (active), the normalized growth (locus YDR318W, strain mcm21, stronger effect = lower value) was 0.889 (active) and the normalized growth (locus YDR334W, strain swr1, stronger effect = lower value) was 1.04. For the same molecule, the normalized growth (locus YDR335W, strain msn5, stronger effect = lower value) was 0.913 (active), the normalized growth (locus YDR388W, stronger effect = lower value) was 0.967 and the normalized growth (locus YDR392W, strain spt3, stronger effect = lower value) was 0.21 (active). For the same molecule, the normalized growth (locus YDR502C, strain sam2, stronger effect = lower value) was 0.923, the normalized growth (locus YEL003W, strain gim4, stronger effect = lower value) was 0.376 (active) and the normalized growth (locus YEL037C, strain rad23, stronger effect = lower value) was 0.997. For the same molecule, the normalized growth (locus YEL061C, strain CIN8 (second series), stronger effect = lower value) was 0.872 (active), the normalized growth (locus YEL061C, strain CIN8, stronger effect = lower value) was 0.989 and the normalized growth (locus YER015W, strain faa2, stronger effect = lower value) was 0.714 (active). The normalized growth (locus YER016W, strain bim1, stronger effect = lower value) was 0.861 (active), the normalized growth (locus YER110C, stronger effect = lower value) was 0.965 and the normalized growth (locus YER111C, strain swi4, stronger effect = lower value) was 0.927. The normalized growth (locus YER155C, strain BEM2 (second series), stronger effect = lower value) was 0.461 (active), the normalized growth (locus YER155C, strain BEM2, stronger effect = lower value) was 0.988 and the normalized growth (locus YER167W, strain BCK2, stronger effect = lower value) was 0.953. The normalized growth (locus YFR010W, strain ubp6, stronger effect = lower value) was 1.03, the normalized growth (locus YGL078C, strain dbp3, stronger effect = lower value) was 0.881 (active) and the normalized growth (locus YGL086W, strain mad1, stronger effect = lower value) was 0.91 (active). The normalized growth (locus YGL167C, strain pmr1, stronger effect = lower value) was 0.939, the normalized growth (locus YGL173C, strain kem1, stronger effect = lower value) was 0.539 (active) and the normalized growth (locus YGL227W, strain vid30, stronger effect = lower value) was 0.72 (active). For the same molecule, the normalized growth (locus YGL240W, strain doc1, stronger effect = lower value) was 0.727 (active), the normalized growth (locus YGL248W, strain PDE1, stronger effect = lower value) was 0.976 and the normalized growth (locus YGL253W, strain hxk2, stronger effect = lower value) was 0.788 (active). The normalized growth (locus YGR078C, strain PAC10, stronger effect = lower value) was 0.905, the normalized growth (locus YGR135W, strain pre9, stronger effect = lower value) was 0.918 and the normalized growth (locus YGR229C, strain SMI1, stronger effect = lower value) was 0.954. The normalized growth (locus YGR252W, strain gcn5, stronger effect = lower value) was 0.831, the normalized growth (locus YHR013C, strain ard1, stronger effect = lower value) was 1.13 and the normalized growth (locus YHR027C, strain rpn1, stronger effect = lower value) was 0.82 (active). For the same molecule, the normalized growth (locus YHR030C, strain SLT2, stronger effect = lower value) was 0.98 and 0.998, the normalized growth (locus YHR079C, strain IRE1 (second series), stronger effect = lower value) was 0.942 and the normalized growth (locus YHR079C, strain IRE1, stronger effect = lower value) was 0.969. For the same molecule, the normalized growth (locus YHR094C, strain hxt1, stronger effect = lower value) was 0.97, the normalized growth (locus YHR129C, strain ARP1, stronger effect = lower value) was 0.978 and the normalized growth (locus YHR142W, strain chs7, stronger effect = lower value) was 0.624 (active). For the same molecule, the normalized growth (locus YHR200W, strain rpn10, stronger effect = lower value) was 0.945, the normalized growth (locus YIL066C, strain RNR3, stronger effect = lower value) was 0.885 and the normalized growth (locus YIL073C, strain SPO22, stronger effect = lower value) was 0.917. The normalized growth (locus YIL125W, strain kgd1, stronger effect = lower value) was 0.965, the normalized growth (locus YIR030C, strain dcg1, stronger effect = lower value) was 0.962 and the normalized growth (locus YJL092W, strain hpr5, stronger effect = lower value) was 0.963. For the same molecule, the normalized growth (locus YJL095W, strain BCK1 (second series), stronger effect = lower value) was 0.216 (active), the normalized growth (locus YJL095W, strain BCK1, stronger effect = lower value) was 0.935 and 1 and the normalized growth (locus YJL115W, strain asf1, stronger effect = lower value) was 0.975. The normalized growth (locus YJL129C, strain trk1, stronger effect = lower value) was 0.213 (active), the normalized growth (locus YJL134W, strain LCB3, stronger effect = lower value) was 0.997 and the normalized growth (locus YJL154C, strain vps35, stronger effect = lower value) was 1.01. For the same molecule, the normalized growth (locus YJL164C, strain tpk1, stronger effect = lower value) was 0.258 (active), the normalized growth (locus YJL166W, strain qcr8, stronger effect = lower value) was 0.283 (active) and the normalized growth (locus YJL168C, strain set2, stronger effect = lower value) was 0.966. It also gave a normalized growth (locus YJL187C, strain SWE1 (second series), stronger effect = lower value) of 0.954, a normalized growth (locus YJR043C, strain POL32, stronger effect = lower value) of 0.897 and a normalized growth (locus YJR066W, strain TOR1, stronger effect = lower value) of 0.957. The normalized growth (locus YJR075W, strain HOC1, stronger effect = lower value) was 0.947.
